Measurements published in PubChem BioAssay AID743360 (Molecular Libraries Program, Specialized Chemistry Center, …, 2014).
A number with no mark means an inactive call. Activity calls are given as the source filed them.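 The calls were made as follows: active = calcium retention capacity relative to untreated control above about 1.1 ratio (limit read from the data); inactive = the rest.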

experiment: mtPTP inhibition via calcium retention, dose response, biochemical, dry powder samples, uHTS hits, Calcium Green-5N (AID 743360); details: isolated mitochondria, Ca retention capacity

Compound | CRC/CRC0 ratio at 12.5 uM (higher = more inhibition)
COc1ccc(Cl)cc1C(=O)Nc1ccc(N(C)C)cc1 | 1.18 (active)
COc1ccc(Cl)cc1C(=O)Nc1ccc(CCN2CCN(C(=O)OC(C)(C)C)CC2)cc1 | 1.37 (active)
O=C(Nc1ccc(Br)cc1)c1cc(C2CC2)on1 | 1.06
Cc1ccc(-c2cc(C(=O)Nc3cccc(Cl)c3)no2)cc1 | > 1
CC1CCN(CCCC(=O)c2ccc(Br)cc2)CC1 | 1.05
O=C(Nc1ccc(Cl)cc1)c1cc(-c2ccccc2)on1 | > 1
Cc1c(Cl)cccc1NC(=O)c1cc(-c2cccc(O)c2)on1 | 6 (active)
COc1ccc(Cl)cc1C(=O)Nc1ccc(CN2CCN(C)CC2)cc1 | 1.24 (active)
O=C(Nc1ccc(CN2CCCCC2)cc1)c1cccc(OCc2ccccc2)c1 | 3.54 (active)
COc1c(Cl)cccc1NC(=O)c1cc(-c2cccc(O)c2)on1 | 1.82 (active)
COc1ccc(Cl)c(C(=O)Nc2ccc(CN3CCN(C(=O)OC(C)(C)C)CC3)cc2)c1 | 1.37 (active)
C[C@@H]1CCC[C@H](C)N1CCCC(=O)c1ccc(Br)cc1 | 1.01
CCN(CC)c1ccc(NC(=O)c2ccc(OC)c(Cl)c2)cc1 | 0.976
O=C(Nc1cc(Cl)ccc1Cl)c1cc(-c2cccc(O)c2)on1 | 4.67 (active)
CN1CCN(CCc2ccc(NS(=O)(=O)c3ccc(F)c(Cl)c3)cc2)CC1 | 1.08
CCN(C(=O)c1cc(Cl)ccc1OC)c1ccccc1 | > 1
COc1ccc(Cl)c(C(=O)Nc2ccc(CCN3CCN(C)CC3)cc2)c1 | > 1

Compound | CRC/CRC0 ratio at 12.5 uM (higher = more inhibition)
CN1CCN(CCc2ccc(NS(=O)(=O)c3cccc(Cl)c3)cc2)CC1 | > 1
Cc1cc(NC(=O)c2cc(-c3ccc(F)cc3)on2)no1 | > 1
CN1CCN(Cc2ccc(NS(=O)(=O)c3cccc(Cl)c3)cc2)CC1 | 1.01
COc1ccc(Cl)cc1C(=O)Nc1ccc(CCN2CCOCC2)cc1 | 1.23 (active)
CC1(C)CCN(CCCC(=O)c2ccc(Br)cc2)CC1 | 1.1 (active)
COc1ccc(Cl)cc1C(=O)Nc1ccc(CN2CCOCC2)cc1 | 1.2 (active)
O=C(Nc1cccc(Cl)c1)c1cc(-c2ccccc2)on1 | > 1
O=C(Nc1ccc(OCc2ccccc2)c(Cl)c1)c1cc(-c2cccc(O)c2)on1 | > 1
O=C(Nc1ccc(F)cc1F)c1cc(-c2ccccc2)on1 | > 1
O=C(Nc1ccc(CCN2CCCCC2)cc1)c1cccc(OCc2ccccc2)c1 | 3.04 (active)
COc1ccccc1C(=O)Nc1ccc(C(=O)N2CCCCC2)cc1 | > 1
COc1ccc(Cl)cc1C(=O)Nc1ccc(CCN2CCCCC2)cc1 | 1.51 (active)
O=C(Nc1ccccc1OCc1ccccc1)c1cc(-c2cccc(O)c2)on1 | 1.14 (active)
O=C(Nc1cccc(Cl)c1)c1cc(-c2ccc(Cl)cc2)on1 | > 1
COc1ccc(NC(=O)c2cc(-c3ccc(Cl)cc3)on2)cc1Cl | > 1
CN1CCN(CCc2ccc(NC(=O)c3cccc(OCc4ccccc4)c3)cc2)CC1 | 2.05 (active)
